Columns and labels:
Conditions in all cases: concentration: 1 μM, replicates: in singlicate; n = 1
MAP4K2 = system: MAP4K2
MAP4K3 = system: MAP4K3
MAP4K4 = system: MAP4K4
MAP4K5 = system: MAP4K5
MAPKAPK2 = system: MAPKAPK2
MAPKAPK5 = system: MAPKAPK5
MARK1 = system: MARK1
MARK2 = system: MARK2
MARK3 = system: MARK3
MARK4 = system: MARK4
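Note: KINOMEscan kinase panel screen.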

NS(=O)(=O)c1cccc(N/C=C2\C(=O)Nc3ccc(S(=O)(=O)Cc4c(Cl)cccc4Cl)cc32)c1 [GSK398099]
%Inh (MAP4K2): 0%
%Inh (MAP4K3): 19%
%Inh (MAP4K4): 28%
%Inh (MAP4K5): 0%
%Inh (MAPKAPK2): 20%
%Inh (MAPKAPK5): 0%
%Inh (MARK1): 0%
%Inh (MARK2): 0%
%Inh (MARK3): 0%
%Inh (MARK4): 0%

Cc1ccc(-c2nc(Nc3ccncc3)c3ccccc3n2)s1 [GSK189015]
%Inh (MAP4K2): 0%
%Inh (MAP4K3): 19%
%Inh (MAP4K4): 23%
%Inh (MAP4K5): 15%
%Inh (MAPKAPK2): 25%
%Inh (MAPKAPK5): 0%
%Inh (MARK1): 7%
%Inh (MARK2): 0%
%Inh (MARK3): 22%
%Inh (MARK4): 13%

O=C(Nc1n[nH]c2nc(-c3cccs3)c(Br)cc12)C1CCCC1 [SB-743341]
%Inh (MAP4K2): 0%
%Inh (MAP4K3): 0%
%Inh (MAP4K4): 0%
%Inh (MAP4K5): 0%
%Inh (MAPKAPK2): 5%
%Inh (MAPKAPK5): 17%
%Inh (MARK1): 22%
%Inh (MARK2): 8%
%Inh (MARK3): 2%
%Inh (MARK4): 19%

O=C(Nc1n[nH]c2nc(-c3ccco3)c(Br)cc12)C1CCN(Cc2ccccc2)C1.O=C(O)[C@H](O)[C@@H](O)C(=O)O (stereo not shown) [SB-742034]
%Inh (MAP4K2): 14%
%Inh (MAP4K3): 2%
%Inh (MAP4K4): 0%
%Inh (MAP4K5): 0%
%Inh (MAPKAPK2): 5%
%Inh (MAPKAPK5): 5%
%Inh (MARK1): 27%
%Inh (MARK2): 14%
%Inh (MARK3): 0%
%Inh (MARK4): 14%

Source: PMC5540273 (PLoS ONE, 2017)
